Source: paper PMC7862700, “An all-to-all approach to the identification of sequence-specific readers for epigenetic DNA modifications on cytosine”

Experiments:
Assay in all cases: DAPPL (digital affinity profiling via proximity ligation, sequencing); 10 mM Tris-HCl pH 7.5, 50 mM NaCl, 1 mM DTT, 4% glycerol, room temperature, 30 min; GST-TFs on glutathione beads, 16-mer random dsDNA library, 0.1% formaldehyde crosslink after washing; high values mean tight binding
Settings in all cases: protein: recombinant; tags: N-terminal GST; dsDNA, one strand shown
FLI1 = biological target: T1, FLI1 (Homo sapiens, UniProt Q01543 1-452)
T1 sequence: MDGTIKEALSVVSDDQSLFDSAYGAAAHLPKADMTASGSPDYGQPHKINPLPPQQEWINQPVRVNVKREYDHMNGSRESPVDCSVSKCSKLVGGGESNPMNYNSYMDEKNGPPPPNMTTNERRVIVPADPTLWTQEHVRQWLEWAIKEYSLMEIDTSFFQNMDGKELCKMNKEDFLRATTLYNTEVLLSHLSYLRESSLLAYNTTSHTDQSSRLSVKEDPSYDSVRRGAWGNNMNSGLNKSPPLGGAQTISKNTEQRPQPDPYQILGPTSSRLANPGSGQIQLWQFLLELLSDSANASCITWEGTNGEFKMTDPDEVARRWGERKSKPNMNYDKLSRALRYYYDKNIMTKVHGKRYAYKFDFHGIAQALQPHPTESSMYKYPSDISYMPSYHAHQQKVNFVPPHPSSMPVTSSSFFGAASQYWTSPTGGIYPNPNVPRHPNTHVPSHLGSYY
In short: (§1)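 Pools were built from human transcription factors expressed in yeast as GST fusions, captured on glutathione beads and DNA-barcoded, along with a tag-only sample. Incubation with 200 nmole of a 16-mer random double-stranded DNA library lasted 30 min at room temperature in Tris/NaCl/DTT/glycerol buffer, and was followed by washing, 0.1% formaldehyde crosslinking, proximity ligation, PCR amplification and Illumina NextSeq500 sequencing. Binding signal is the quotient of each hexamer's read frequency for a factor and its frequency for the tag-only sample.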

ELK1 = biological target: T2, ELK1 (Homo sapiens, UniProt P19419 1-428)
T2 sequence: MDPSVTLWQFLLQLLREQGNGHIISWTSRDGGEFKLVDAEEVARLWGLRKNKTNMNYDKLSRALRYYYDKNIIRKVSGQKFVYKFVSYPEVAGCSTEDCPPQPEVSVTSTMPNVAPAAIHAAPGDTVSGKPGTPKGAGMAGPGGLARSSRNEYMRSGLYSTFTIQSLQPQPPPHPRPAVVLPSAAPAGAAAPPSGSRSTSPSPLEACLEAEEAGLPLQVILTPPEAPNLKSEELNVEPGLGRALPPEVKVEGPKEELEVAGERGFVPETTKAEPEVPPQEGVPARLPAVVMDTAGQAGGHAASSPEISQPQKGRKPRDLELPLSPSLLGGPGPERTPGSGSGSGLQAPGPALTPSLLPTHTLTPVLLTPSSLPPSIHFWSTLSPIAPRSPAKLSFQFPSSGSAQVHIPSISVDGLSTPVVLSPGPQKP
In short: as §1

GABPA = biological target: T3, GABPA (Homo sapiens, UniProt Q06546 1-454)
T3 sequence: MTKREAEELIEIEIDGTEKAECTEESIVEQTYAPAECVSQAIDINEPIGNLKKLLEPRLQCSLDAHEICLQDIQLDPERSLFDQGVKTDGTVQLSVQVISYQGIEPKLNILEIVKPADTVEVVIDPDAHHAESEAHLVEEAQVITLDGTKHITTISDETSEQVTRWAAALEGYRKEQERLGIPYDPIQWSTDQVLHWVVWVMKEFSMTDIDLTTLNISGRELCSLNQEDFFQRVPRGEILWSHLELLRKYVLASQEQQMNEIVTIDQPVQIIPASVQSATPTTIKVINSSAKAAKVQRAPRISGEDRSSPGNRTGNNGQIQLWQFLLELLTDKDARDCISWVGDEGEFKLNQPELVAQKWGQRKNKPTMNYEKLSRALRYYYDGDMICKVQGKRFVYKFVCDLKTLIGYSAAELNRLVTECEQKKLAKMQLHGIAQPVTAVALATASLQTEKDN
In short: as §1

ERG = biological target: T4, ERG (Homo sapiens, UniProt P11308 1-479)
T4 sequence: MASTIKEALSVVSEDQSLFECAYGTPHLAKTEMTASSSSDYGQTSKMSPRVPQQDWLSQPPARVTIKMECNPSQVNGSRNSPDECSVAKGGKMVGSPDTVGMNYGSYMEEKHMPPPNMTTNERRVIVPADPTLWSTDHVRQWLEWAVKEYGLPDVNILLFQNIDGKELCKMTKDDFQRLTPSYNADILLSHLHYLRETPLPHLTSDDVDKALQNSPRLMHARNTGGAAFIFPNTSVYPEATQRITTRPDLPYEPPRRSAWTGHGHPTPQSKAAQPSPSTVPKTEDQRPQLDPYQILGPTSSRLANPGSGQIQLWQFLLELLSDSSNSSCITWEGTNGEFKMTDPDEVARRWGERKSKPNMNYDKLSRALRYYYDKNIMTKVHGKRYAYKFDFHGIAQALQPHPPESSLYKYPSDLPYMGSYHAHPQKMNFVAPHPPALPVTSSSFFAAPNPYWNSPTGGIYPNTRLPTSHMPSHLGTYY
In short: as §1

ELF1 = ELF1 (Homo sapiens, UniProt P32519 1-619)
In short: as §1

EHF = biological target: T5, EHF (Homo sapiens, UniProt Q9NZC4 1-300)
T5 sequence: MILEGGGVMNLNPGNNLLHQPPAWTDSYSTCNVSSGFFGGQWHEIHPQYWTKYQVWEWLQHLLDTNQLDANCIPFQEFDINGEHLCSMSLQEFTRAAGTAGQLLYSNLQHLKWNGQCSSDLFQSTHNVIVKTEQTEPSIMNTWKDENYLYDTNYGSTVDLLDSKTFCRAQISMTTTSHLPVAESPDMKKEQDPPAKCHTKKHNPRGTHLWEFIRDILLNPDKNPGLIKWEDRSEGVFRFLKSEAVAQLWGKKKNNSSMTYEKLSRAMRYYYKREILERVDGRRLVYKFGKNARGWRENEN
In short: as §1

SPI1 = SPI1 (Homo sapiens, UniProt P17947 1-270)
In short: as §1

SPIB = SPIB (Homo sapiens, UniProt Q01892 1-262)
In short: as §1

ELK3 = biological target: T6, ELK3 (Homo sapiens, UniProt P41970 1-407)
T6 sequence: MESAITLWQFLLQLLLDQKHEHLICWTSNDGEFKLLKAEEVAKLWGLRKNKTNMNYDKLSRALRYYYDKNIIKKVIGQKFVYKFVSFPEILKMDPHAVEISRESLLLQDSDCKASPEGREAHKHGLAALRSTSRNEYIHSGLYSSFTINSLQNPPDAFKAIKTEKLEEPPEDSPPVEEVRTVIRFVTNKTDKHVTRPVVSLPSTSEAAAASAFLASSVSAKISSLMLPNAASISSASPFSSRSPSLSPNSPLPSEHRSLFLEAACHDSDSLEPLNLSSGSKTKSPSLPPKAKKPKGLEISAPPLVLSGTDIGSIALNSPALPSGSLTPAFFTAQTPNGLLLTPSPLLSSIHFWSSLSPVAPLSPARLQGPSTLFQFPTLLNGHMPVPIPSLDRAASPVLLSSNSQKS
In short: as §1

Sequence of SPIB (Q01892 whole entry): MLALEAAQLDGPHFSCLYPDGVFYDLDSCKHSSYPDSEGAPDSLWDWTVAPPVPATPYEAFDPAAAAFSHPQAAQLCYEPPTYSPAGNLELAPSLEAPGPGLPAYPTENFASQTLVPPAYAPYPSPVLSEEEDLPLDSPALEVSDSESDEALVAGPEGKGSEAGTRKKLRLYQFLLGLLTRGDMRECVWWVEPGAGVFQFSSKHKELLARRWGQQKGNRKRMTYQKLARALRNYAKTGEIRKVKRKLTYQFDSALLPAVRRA
Sequence of ELF1 (P32519 whole entry): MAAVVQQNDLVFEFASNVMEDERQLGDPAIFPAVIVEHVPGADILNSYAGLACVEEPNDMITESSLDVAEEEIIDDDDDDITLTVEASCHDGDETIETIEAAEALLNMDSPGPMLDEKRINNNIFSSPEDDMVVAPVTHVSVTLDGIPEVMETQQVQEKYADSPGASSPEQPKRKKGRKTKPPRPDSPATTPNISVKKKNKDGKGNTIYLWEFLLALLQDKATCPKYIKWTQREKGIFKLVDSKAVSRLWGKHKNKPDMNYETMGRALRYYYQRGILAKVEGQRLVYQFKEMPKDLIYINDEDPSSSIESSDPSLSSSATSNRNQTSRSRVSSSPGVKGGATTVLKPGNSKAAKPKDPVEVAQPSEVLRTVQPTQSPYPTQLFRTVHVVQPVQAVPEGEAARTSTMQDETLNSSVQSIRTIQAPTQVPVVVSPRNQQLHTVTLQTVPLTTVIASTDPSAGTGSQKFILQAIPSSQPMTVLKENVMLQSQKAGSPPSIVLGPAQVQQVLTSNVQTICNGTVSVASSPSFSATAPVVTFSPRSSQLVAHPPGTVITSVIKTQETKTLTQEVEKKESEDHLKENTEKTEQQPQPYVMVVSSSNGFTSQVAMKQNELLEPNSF

Q: With CATACC as the sequence, how does the binding signal (FLI1) read?
A: 1.03 fold enrichment (6-mer frequency, TF over GST control)

Q: What about the binding signal (ELK1) of the same sequence?
A: 1.06 fold enrichment (6-mer frequency, TF over GST control)

Q: And the binding signal (GABPA)?
A: 1.11 fold enrichment (6-mer frequency, TF over GST control)

Q: What about the binding signal (ERG) of the same sequence?
A: 1.03 fold enrichment (6-mer frequency, TF over GST control)

Q: What about the binding signal (ELF1) of the same sequence?
A: 1.09 fold enrichment (6-mer frequency, TF over GST control)

Q: What about the binding signal (EHF) of the same sequence?
A: 1.1 fold enrichment (6-mer frequency, TF over GST control)

Q: What about the binding signal (SPI1) of the same sequence?
A: 1.03 fold enrichment (6-mer frequency, TF over GST control)

Q: And the binding signal (SPIB)?
A: 1.04 fold enrichment (6-mer frequency, TF over GST control)

Q: And the binding signal (ELK3)?
A: 1.09 fold enrichment (6-mer frequency, TF over GST control)
